PERK inh – blocks human PERK kinase; Q9NZJ5; CHO PERK-DD fusion, SEAP luminescence translation reporter; inhibition, % at 5.6 µM; actives 0.17% (n = 220,000); AID 1416;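 active = inhibition above the mean inhibition of all tested compounds plus 3 SD, set separately per screening campaign, cut at about 2.9% in these data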;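 also: PERK kinase domain activated by AP20187 dimerizer at 100 nM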
Target sequence (Q9NZJ5 whole entry, looked up, the tested form may be a part): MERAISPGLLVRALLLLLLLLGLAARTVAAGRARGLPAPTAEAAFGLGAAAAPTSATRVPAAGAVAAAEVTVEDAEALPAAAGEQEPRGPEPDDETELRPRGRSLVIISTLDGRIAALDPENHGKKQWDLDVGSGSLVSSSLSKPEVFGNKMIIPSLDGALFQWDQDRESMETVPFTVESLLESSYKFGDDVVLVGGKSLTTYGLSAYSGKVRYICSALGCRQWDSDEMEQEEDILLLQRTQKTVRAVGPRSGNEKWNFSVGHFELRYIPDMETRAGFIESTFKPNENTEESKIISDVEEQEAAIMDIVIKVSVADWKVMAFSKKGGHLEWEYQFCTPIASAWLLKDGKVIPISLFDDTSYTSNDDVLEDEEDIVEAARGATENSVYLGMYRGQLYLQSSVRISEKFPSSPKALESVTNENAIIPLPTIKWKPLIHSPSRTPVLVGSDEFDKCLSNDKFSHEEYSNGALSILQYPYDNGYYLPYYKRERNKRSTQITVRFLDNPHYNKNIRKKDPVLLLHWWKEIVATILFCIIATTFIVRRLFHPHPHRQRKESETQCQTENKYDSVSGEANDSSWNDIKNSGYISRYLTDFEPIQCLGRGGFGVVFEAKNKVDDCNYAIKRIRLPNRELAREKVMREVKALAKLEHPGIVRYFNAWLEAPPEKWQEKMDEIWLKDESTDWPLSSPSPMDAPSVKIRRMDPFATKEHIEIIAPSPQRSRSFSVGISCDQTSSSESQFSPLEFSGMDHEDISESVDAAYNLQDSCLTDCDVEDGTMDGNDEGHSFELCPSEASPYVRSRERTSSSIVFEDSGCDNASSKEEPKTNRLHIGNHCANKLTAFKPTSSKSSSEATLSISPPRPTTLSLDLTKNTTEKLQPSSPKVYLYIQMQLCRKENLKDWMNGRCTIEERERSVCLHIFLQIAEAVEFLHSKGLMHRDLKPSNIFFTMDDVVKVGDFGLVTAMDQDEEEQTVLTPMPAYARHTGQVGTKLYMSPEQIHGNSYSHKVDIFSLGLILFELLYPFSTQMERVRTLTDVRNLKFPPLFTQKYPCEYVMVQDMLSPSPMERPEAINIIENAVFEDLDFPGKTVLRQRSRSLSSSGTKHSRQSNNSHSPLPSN
eIF4E 4G PPI – inhibitors of eIF4E and eIF4G interaction in translation initiation; inhibition, % at 21.7 µM; actives 0.37% (n = 220,000); TR-FRET eIF4E-eIF4GI(517-606) binding, 2 h; AID 782;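 active = inhibition above about 30%, limit read from the data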
PABP FP inh – PABP-poly(A) binding inhibition. PABP-poly(A) RNA binding, fluorescence polarization. P11940. actives 1% (n = 290,000). inhibition, % at 35 µM;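 also: calls also rest on retests at 20 µM and on dose response follow-up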
MLLE-PAM2 inh – blocks PAM2 peptide binding to the PABP1 MLLE domain | GST-MLLE / FITC-PAM2 fluorescence polarization | inhibition, % at 20 µM | AID 588489 | actives 0.36% (n = 360,000) | P11940; in the data active = inhibition above about 35%, passing the limit was not always enough
eIF4H inh – inhibitors of RNA binding by human eIF4H. Q15056. eIF4H fluorescence polarization binding assay. actives 0.94% (n = 290,000). inhibition, % at 35 µM;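 also: calls also rest on retests at 20 µM and on dose response follow-up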
A number is an active result; - = inactive; ? = inconclusive; . = no result given; + = active, no number; [ ] = another dose, or the depositor's remark. Rows were chosen to be rich in hits. Some 1.6% of all compounds tested hit in one or more screens of this group. Unless noted, no rule for the calls is given here.

SMILES	PERK inh	eIF4E 4G PPI	PABP FP inh	MLLE-PAM2 inh	eIF4H inh
Cc1cc(C(=O)NC2Cc3ccccc3C2)c(C)o1	-	-	72	-	96
Cc1[nH]n(-c2ccccc2)c(=O)c1/C=N/n1c(C)nc2ccccc2c1=O	-	-	60	-	-
O=C(O)Cc1csc(-c2ccc(F)cc2)n1	-	-	-	-	-
CC(NS(=O)(=O)c1ccc2c(c1)oc(=O)n2C)c1ccccc1 (stereo unspecified)	.	.	65	-	-
Cc1nn(CCc2nc(-c3ccco3)cs2)c2[nH]c(=O)cc(C(F)(F)F)c12	-	-	58	-	45
O=S(=O)(O)c1cccc2c(N=Nc3ccc(O)c4ncccc34)cccc12	.	.	98.0	-	82.2
O=c1c2ccccc2c(C=Nc2ccccc2O)c(O)n1-c1nccs1	-	-	88.5	-	-
COc1ccc(NC(=O)CNS(=O)(=O)c2ccc(Cl)cc2)cc1	-	-	-	-	-
CN1C(=O)/C(=C2/C=CC=CN2C)OC1=S	-	-	-	40	-
CCOC(=O)c1nnn(-c2nonc2N)c1COc1ccc(F)cc1	-	-	-	-	-
COC(=O)c1cnc(N2CCOCC2)nc1C(F)(F)F	-	-	-	-	-
COc1ccc(NS(=O)(=O)c2cccc(C(=O)NNC(=O)c3cccn3C)c2)cc1	.	.	-	-	74.0
O=C(CCC(=O)N1CCCCCC1)Nc1ccc([N+](=O)[O-])cc1	.	.	-	-	-
CS(=O)(=O)N1CCN(C(=S)NCc2ccc(F)cc2)CC1	-	-	-	-	-
O=C(NC(=S)Nc1ccc2oc(=O)ccc2c1)c1ccccc1F	3.7	-	-	-	-
COCCn1c(SCC(=O)c2c(N)n(C)c(=O)n(C)c2=O)nc2ccccc21	-	-	61	-	3.0
O=C1C=C(c2ccc3c(c2)OCO3)CCC1	.	.	.	-	.
CSc1nnc(-c2ccco2)c(-c2ccco2)n1	-	-	94.5	-	96.8
Nc1c(C(=O)Nc2ccccc2)sc2nc3c(c(-c4ccco4)c12)CCCC3	-	-	-	-	-
CC(=O)C(C(C)=O)C1(O)C(=O)c2ccccc2C1=O	3.0	-	-	-	-
Cc1ccccc1NC(=O)c1sc2nc3c(c(-c4ccco4)c2c1N)CCCC3	-	-	-	-	-
CC(=O)Nc1ccc(SCC(=O)NC(=O)c2ccc(S(=O)(=O)N(C)C)cc2)cc1	.	.	.	40	.
CC1(c2ccc3noc(-c4ccccc4)c3c2)OCCO1	-	-	-	-	-
Cn1c(=O)cc(-c2ccccc2)c2ccccc21	-	-	-	-	-
CC(=O)c1sc2c(c1N)c(=O)[nH]c(=O)n2-c1ccccc1	.	.	-	-	-
SMILES	PERK inh	eIF4E 4G PPI	PABP FP inh	MLLE-PAM2 inh	eIF4H inh
COc1cc(NC(=O)CSc2ccc(-c3ccco3)nn2)cc(OC)c1	.	.	-	-	59.7
N#CC1=C(N)OC2=C(CC/C2=C\c2ccccc2Cl)C1c1ccccc1Cl (stereo unspecified)	-	-	9.1	-	-
CC(=O)N1c2ccc(S(=O)(=O)N(C)Cc3ccccc3)cc2CC1C (stereo unspecified)	.	.	-	-	-
O=C1OC(CN2CCOCC2)CN1N=Cc1ccc([N+](=O)[O-])o1 (stereo unspecified)	.	.	.	-	.
Oc1ccccc1N1CCN(c2ncnc3scc(-c4ccccc4)c23)CC1	.	.	-	-	-
CCOc1ccc(Cl)cc1CSc1ncn[nH]1	-	-	-	-	-
CCC/C(=N\NC(=O)Cc1csc(N2CCOCC2)n1)c1ccccc1	-	-	-	-	-
C=CCn1c(SCC#N)nnc1-c1ccc2ncccc2c1	-	98	-	-	-
CCOc1ccccc1OCc1nn2c(COc3ccccc3)nnc2s1	-	32	-	-	-
O=C(Oc1ccc(=O)n(-c2ccccc2)n1)c1cccc(Cl)c1	-	33.1	-	-	-
COc1ccccc1N1CCN(S(=O)(=O)Cc2ccccc2Cl)CC1	-	31	-	-	-
Cc1ccc(/C=C/C(=O)Nc2nn[nH]n2)o1	-	-	-	36	-
CC(=O)c1sc(NC(=O)COc2ccc(C)c(C)c2)nc1C	-	-	-	-	-
COc1ccc(/C=N/NC(=O)Cc2n[nH]c(=O)[nH]c2=O)cc1	3.0	-	-	-	-
COc1ccc(Cl)cc1-c1nc(-c2ccc(NC(=O)c3cccs3)cc2)no1	-	-	-	-	-
Nc1c(C(=O)O)sc2nc(-c3ccccc3)cc(-c3ccc(Cl)cc3)c12	-	-	-	-	-
C#Cc1ccc([C@@H]2C=C(C(=O)OCC=C)O[C@H](OCC)[C@H]2CCCO)cc1	-	-	-	-	88
CCn1c(C)nc2cc(C(=O)NNC(=S)Nc3ccccc3)ccc21	-	-	-	-	-
O=C(O)/C(=C/c1ccco1)NC(=O)c1ccccc1	-	-	120	-	72
C=CCN1C(=O)CSC1=Nc1cccc(O)c1	-	30.4	-	-	-
O=[N+]([O-])c1ccc(-c2nnc3cccc(Cl)n23)cc1	.	.	-	-	-
CC(C)(C)c1ccc(C(=O)N/C(=C\c2ccco2)C(=O)O)cc1	-	-	-	-	-
O=C(O)C1C2C=CC3(CN(Cc4ccco4)C(=O)C13)O2 (stereo unspecified)	-	-	-	-	84
COc1cc(OC)cc(N2CCN(S(=O)(=O)c3ccc(-n4cnnn4)cc3)CC2)c1	.	.	-	-	-
CC(=O)Nc1cc(Cl)c(N=Cc2ccc(O)cc2O)cc1Cl	-	-	-	-	-
SMILES	PERK inh	eIF4E 4G PPI	PABP FP inh	MLLE-PAM2 inh	eIF4H inh
Cn1c(C(=O)N2CCCC(C(=O)c3ccc(C(F)(F)F)cc3)C2)cc(=O)n(C)c1=O (stereo unspecified)	-	-	-	-	-
Nc1ccccc1SC1CC(=O)N(Cc2ccccc2)C1=O (stereo unspecified)	-	-	68.5	-	+
Cc1ccc(-c2cc[n+](Cc3ccccc3)cc2)cc1	-	-	-	-	-
CCOC(=S)N/C(=N\S(=O)(=O)c1ccccc1)c1ccccc1	-	-	-	-	-
N=c1sccn1CC(=O)NC(c1ccccc1)c1ccccc1	-	-	-	-	1.1
CCc1ccccc1N(C(C)=O)c1nc(CCl)cs1	-	-	-	-	+
Cc1noc(C)c1COC(=O)CCc1ccc(S(=O)(=O)N2CCCCC2)cc1	-	-	-	-	-
C=CCNC(=S)Nc1cccc2ccccc12	3.0	-	-	-	-
O=C(N/N=C\c1ccc(-c2ccccc2[N+](=O)[O-])o1)C1COc2ccccc2O1 (stereo unspecified)	-	-	-	-	-
O=S(=O)(NC(=S)NC1CCCCC1)c1cccs1	-	-	-	52	-
CCn1cc(C(=O)Nc2ccccc2)c(=O)c2ccc(C)nc21	-	-	-	.	-
CS(=O)(=O)N1N=C(c2ccco2)CC1c1ccco1 (stereo unspecified)	.	.	37	-	78
CC1(O)c2ccccc2C(=O)N1CCc1ccccc1F (stereo unspecified)	-	-	-	-	-

Bioassay records (PubChem)
